Measurements as given in PubChem BioAssay AID623877 (Johns Hopkins Ion Channel Center, 2012).
Hit rate of the full screen: of about 340,000 compounds, about 1,000 (0.29%) were called active.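 How the source made its calls: active means fluorescence-ratio B-score plate-corrected deviation score at least 3 library SD below zero, with starting fluorescence score within 5 deviations; inactive means the rest.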 Only a selection was taken, and actives are over-represented in it overall.

Biological target: Anoctamin-1 (Mus musculus) (UniProt Q8BHY3)
Assay: TMEM16A chloride channel activators or potentiators, primary screen, cell-based, HTS (AID 623877);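 on B-score: channel opened by trigger with iodide after compound preincubation; score built on the fluorescence ratio of max minus min over baseline; more negative score means more quench and so TMEM16A activation or potentiation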
Settings: HEK293 TMEM16A/YFP-H148Q/I152L, iodide quench fluorescence, at 10 µM; hits give low values

Sequence of Anoctamin-1 (Mus musculus) (Q8BHY3 whole entry, looked up): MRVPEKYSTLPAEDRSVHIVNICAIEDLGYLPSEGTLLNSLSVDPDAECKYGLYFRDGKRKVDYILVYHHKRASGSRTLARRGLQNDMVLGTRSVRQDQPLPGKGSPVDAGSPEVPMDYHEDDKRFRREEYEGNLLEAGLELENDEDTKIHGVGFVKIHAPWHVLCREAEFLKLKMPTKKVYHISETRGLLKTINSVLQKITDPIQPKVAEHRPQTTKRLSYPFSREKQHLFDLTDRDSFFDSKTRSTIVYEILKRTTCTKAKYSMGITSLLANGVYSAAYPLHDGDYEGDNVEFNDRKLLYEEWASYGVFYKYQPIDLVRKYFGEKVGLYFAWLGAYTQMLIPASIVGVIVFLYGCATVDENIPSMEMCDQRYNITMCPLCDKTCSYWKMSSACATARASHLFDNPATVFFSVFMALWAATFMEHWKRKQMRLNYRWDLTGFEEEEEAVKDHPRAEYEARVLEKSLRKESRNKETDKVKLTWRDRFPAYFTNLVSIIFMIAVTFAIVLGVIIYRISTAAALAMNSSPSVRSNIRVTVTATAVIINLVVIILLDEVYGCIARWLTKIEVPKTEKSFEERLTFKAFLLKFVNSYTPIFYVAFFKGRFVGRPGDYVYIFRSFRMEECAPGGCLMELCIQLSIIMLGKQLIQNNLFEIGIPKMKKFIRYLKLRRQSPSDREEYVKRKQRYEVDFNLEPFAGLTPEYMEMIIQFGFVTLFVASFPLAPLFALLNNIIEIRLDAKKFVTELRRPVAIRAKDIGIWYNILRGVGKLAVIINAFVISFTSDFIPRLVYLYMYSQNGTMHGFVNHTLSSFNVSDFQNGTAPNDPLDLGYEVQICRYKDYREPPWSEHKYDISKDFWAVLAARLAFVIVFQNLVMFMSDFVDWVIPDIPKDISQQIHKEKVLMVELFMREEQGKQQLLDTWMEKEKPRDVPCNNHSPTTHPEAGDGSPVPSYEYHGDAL

| SMILES | B-score |
| --- | --- |
| O=C(OCC(=O)N1CCN(C(=O)c2ccco2)CC1)c1cccc(O)c1 | inactive |
| CN(c1ccc(OCC(=O)OCC(=O)Nc2cccc([N+](=O)[O-])c2)cc1)S(=O)(=O)c1ccc(F)cc1 | inactive |
| Cc1cc(C)c(-c2c(O)c3ccccc3n(C)c2=O)c(C)c1 | inactive |
| O=C(CSc1nncs1)NC1CCCc2ccccc21 (stereo not given) | inactive |
| CC(Sc1nncn1C)C(=O)Nc1cc(C(F)(F)F)ccc1N1CCOCC1 (stereo not given) | inactive |
| C#CCOCCOCCOCCNc1nc(N2CCN(C(=O)Cn3cc(CCCCN)nn3)CC2)nc(N2CCN(C(=O)[C@H](CCCCN)n3cc(CCC(=O)O)nn3)CC2)n1 | inactive |
| COc1ccccc1N1CCN(CC(=O)Nc2ccnn2C2CCCC2)CC1 | inactive |
| COc1ccc(S(=O)(=O)N2CCCC2)c(C)c1C | inactive |
| COc1ccc(Cl)cc1C(=O)NNC(=O)c1nc2nc(C)cc(C)n2n1 | inactive |
| Oc1c(Cl)cc(Cl)c(Cl)c1Cc1c(O)c(Cl)cc(Cl)c1Cl | -5.49 (active) |
| COc1ccc(Cn2c(O)c(/C=C3/C=CC=N3)c(=O)[nH]c2=O)cc1 | -5.62 (active) |
| O=C(c1ccc2c(c1)N(Cc1ccc(F)cc1)C(=O)c1ccccc1S2(=O)=O)N1CCN(c2ccccn2)CC1 | -4.74 (active) |
| CC[C@@H]1CCCCc2ccccc2[C@@H](C(=O)C[C@H](O)CC(C)=O)OC1=O | inactive |
| COC(=O)/C=C\C(=O)Nc1cccc([N+](=O)[O-])c1 | -4.72 (active) |
| COc1ccc(Nc2nc(-c3cccnc3)nc3ccccc23)cn1 | -6.47 (active) |
| CC(=O)C[C@@H](O)CC(=O)[C@H]1OC(=O)CCCCCCc2ccccc21 | -17.5 (active) |
| CCOc1ccccc1NC(=S)NC(=O)CCc1ccccc1 | inactive |
| COc1ccc(S(=O)(=O)NC(C)C(=O)Nc2cccc([N+](=O)[O-])c2)cc1 (stereo not given) | inactive |
| C=CC(COCc1ccccc1)N(Cc1ccccc1)S(=O)(=O)c1ccccc1Br (stereo not given) | -4.97 (active) |
| Cc1cc(C)n2nc(C(=O)N(C)C(c3ccccc3)c3ccccc3)nc2n1 | inactive |
| O=C(c1ccc2c(c1)C(=O)N(c1ccc(Cl)cc1)C2=O)N1CCN(c2ccccn2)CC1 | inactive |
| O=P(c1cccs1)(c1cccs1)c1cccs1 | inactive |
| Nn1c(SCC(=O)NC2CCCc3ccccc32)nnc1C1CC1 (stereo not given) | inactive |
| COc1cccc2c1OCC(CN1CCN(C3CCCCC3)C(CCO)C1)=C2 (stereo not given) | inactive |
| COc1ccc(N(CCC(=O)NCCc2ccccc2)S(=O)(=O)c2ccc(C)cc2C)cc1 | inactive |

| SMILES | B-score |
| --- | --- |
| Cc1ccc(Cl)cc1N1CCN(C(=O)c2cccc3c(=O)c(C)c(-c4ccccc4)oc23)CC1 | inactive |
| COc1ccc(N2CCN(C(=S)Nc3ccc(S(N)(=O)=O)cc3)CC2)cc1 | inactive |
| CCCCSc1[nH]c(=O)c(C(=O)OCC)cc1C#N | inactive |
| O=C(CNc1ccccc1N1CCCC1=O)Nc1cc(Cl)ccc1-n1cncn1 | inactive |
| COc1ccc(C(=O)N(C)Cc2ccc(OC)c(OC)c2OC)cc1S(=O)(=O)N1CCOCC1 | inactive |
| OCC(O)C1OCOC(C(O)CO)C1O (stereo not given) | inactive |
| CCOC(=O)c1ccccc1NC(=O)COC(=O)CCC(=O)N1CCOCC1 | inactive |
| CCOc1cc(/C=C2/N=C(c3ccc(C(C)(C)C)cc3)OC2=O)cc(Cl)c1OS(C)(=O)=O | inactive |
| Cc1noc(/C=C/c2ccco2)c1S(=O)(=O)N1CCC(C(=O)Nc2ccc(Cl)cn2)CC1 | inactive |
| COc1ccc(/C=C/CN2CCN(Cc3ccc(C)cc3)C(CCO)C2)cc1 (stereo not given) | inactive |
| COc1cccc(NC(=O)CN(C)C(=O)c2cc(C3CC3)nn2-c2ccccc2)c1 | inactive |
| O=C1c2ccccc2C(=O)N1CCCCCCN1C(=O)c2ccccc2C1=O | inactive |
| CN(C)S(=O)(=O)c1ccc(C(=O)NCCN=C2NS(=O)(=O)c3ccccc32)cc1 | inactive |
| Cc1cc2c(cc1C)N(C(=O)CN1C(=O)c3ccccc3C1=O)C(C)(C)c1ssc(=S)c1-2 | -9.51 (active) |
| COc1ccc(NC(=O)C2C3C=CC(C3)C2C(=O)NCc2ccccn2)c(OC)c1 (stereo not given) | inactive |
| Cn1c(=O)c([N+](=O)[O-])c(Oc2ccccc2)c2ccccc21 | -29 (active) |
| O=C(O)C1CCN1C1CCCCC1 (stereo not given) | -6.61 (active) |
| C=CCCN(Cc1ccccc1)S(=O)(=O)c1ccccc1Br | inactive |
| Cc1ccccc1CSc1nnc(Cn2c(=O)sc3ccccc32)n1C | inactive |
| COC(=O)C[n+]1cccc2ccccc21 | -8.8 (active) |
| CCOC(=O)c1c(CC(C)C)csc1/N=C/C1=C(O)CCCC1=O | inactive |
| O=C(COC(=O)c1cc[n+]([O-])cc1)Nc1ccc(Cl)c(C(F)(F)F)c1 | inactive |
| CCOc1ccccc1-n1c(SCC(=O)NCc2ccco2)nnc1-c1ccncc1 | inactive |
| CCc1nnc(NC(=O)CSc2nc(SC)ns2)s1 | inactive |
| Cc1cc(=O)n2nc(N3CCCC(C(=O)NCCC4=CCCCC4)C3)sc2n1 (stereo not given) | inactive |
